Compounds with a hit are over-represented: about 19% of the library has one in this group of screens.
CHX counter: Cycloheximide Counterscreen for Small Molecule Inhibitors of Shiga Toxin. 300,000 compounds, 12% hits. cell reporter, cycloheximide protein synthesis inhibition counterscreen. max response, %; in the data active = max response mostly above about 13%, no sharp cut-off; inactive = mostly below about 14%; also: read at 38.3 µM for the half of the compounds with a filed dose; 0% is about no effect
Shiga toxin inh: A qHTS for Small Molecule Inhibitors of Shiga Toxin; Vero cells, Shiga toxin protein synthesis inhibition reporter; inhibition, % at 38.7 µM; AID 2315, 2010; 290,000 compounds, 9.2% hits; in the data active = inhibition mostly above about 28%, no sharp cut-off; inactive = mostly below about 43%; also: 0% is about no effect
Lassa entry inh: qHTS for Inhibitors of binding or entry into cells for Lassa Virus; Lassa virus pseudotype entry inhibition, cell reporter; Potency, µM (highest dose often 37.9 µM), without a hit: at the highest dose activity change, negative = inhibition, actives largely listed as inhibitors; 300,000 compounds, 1.2% hits; calls by dose curve; tested in HEK293 cells; also: potency is read from the fitted curve at half-maximal effect; % is scaled to controls: 0 for no effect and ±100 for the full control effect; nearly all actives have a fitted effect of over 50% in size
Pf growth 48h: Primary qHTS for delayed death inhibitors of the malarial parasite plastid, 48 hour incubation; P. falciparum luciferase growth in erythrocytes, 48 h; Potency, µM (series often up to 28.7 µM), for the others: at the highest dose activity change, negative = inhibition, usual class: inhibitors; 310,000 compounds, 5.9% hits; also: potency is read from the fitted curve at half-maximal effect; % is scaled to controls: 0 for no effect and ±100 for the full control effect
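Here the parasites carry a stable luciferase gene and grow inside erythrocytes in Albumax-based RPMI medium with compound for one erythrocytic cycle. Activity is scored as loss of luminescent signal.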
MARV entry inh: qHTS for inhibitors of binding or entry into cells for Marburg Virus; Marburg virus pseudotyped entry inhibition, cell reporter; Potency, µM (titrated, usually from 37.8 µM), without a hit: at the top dose activity change, negative = inhibition, most hits filed as inhibitors; 300,000 compounds, 1.8% hits; AID 540276, 2011; calls by dose curve; tested in HEK293 cells; also: potency is read from the fitted curve at half-maximal effect; % is scaled to controls: 0 for no effect and ±100 for the full control effect
Pf growth 96h: Primary qHTS for delayed death inhibitors of the malarial parasite plastid, 96 hour incubation | Potency, µM (doses to about 28.7 µM), inactives show top-dose activity change, negative = inhibition, usual class: inhibitors | AID 504834, 2011 | 320,000 compounds, 6.9% hits | P. falciparum luciferase reporter growth, 96 h; also: potency is read from the fitted curve at half-maximal effect; % is scaled to controls: 0 for no effect and ±100 for the full control effect
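Parasite growth measured via integrated firefly luciferase reporter in P. falciparum. Infected erythrocytes at 2% hematocrit, 0.05% parasitemia final were treated 96 hours at 37 C under 5% CO2, and luminescence was read.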
Starred values were filed as active, the others as inactive; i = inactive; ? = inconclusive; nt = no result given; [ ] = another dose, or the depositor's remark. Unless noted, calls follow the shape of the dose curve; as a rule, active = well fitted inhibition curve with a large enough effect; inconclusive = small, poorly fitted or top-dose-only effect, or another doubt; inactive = no such curve, though single readings can be large or run the other way.

SMILES | CHX counter | Shiga toxin inh | Lassa entry inh | Pf growth 48h | MARV entry inh | Pf growth 96h
CC(NC(=O)c1ccc2nc(Cc3ccccc3)oc2c1)c1ccccc1 (stereo not drawn) | nt | nt | -10%[46.1 µM] | nt | nt | nt
CCn1c(C(=O)OC)cc2c1ccn2-c1ccc(F)cc1 | 54* | 113* | -12% | 11% | 15% | nt
C[C@H]1CC2[C@@H]3CCC4=CC(=O)C=C[C@]4(C)[C@@]3(Cl)[C@@H](O)C[C@]2(C)[C@@]1(O)C(=O)CO (stereo partly drawn) | nt | nt | nt | nt | 16% | nt
COc1ccc(C(=O)Oc2ccc3ccc(=O)oc3c2)cc1 | -3 | -3 | 8% | nt | ? | 36%
COc1ccccc1OCC(=O)N1CCN(C(=O)COc2ccccc2OC)CC1 | -6 | 1 | nt | ? | 8%[46.1 µM] | -23%
CCCCN1CCC(COC(=O)c2cc(Cl)c(N)c3c2OCCO3)CC1 | nt | nt | nt | -9% | 11µM* | -3%
Nc1ccc2nc(-c3cccc(-c4nc5ccc(N)cc5[nH]4)c3)[nH]c2c1 | 10 | -4 | -9% | 1.9µM* | -12%[46.1 µM] | 0%
COc1cccc(C(=O)OCC(=O)c2c[nH]c3ccccc23)c1O | 34* | 93* | 11%[46.1 µM] | 35% | 25%[46.1 µM] | 30%
Cc1ccc2nc(-c3ccc(NC(=O)C(C)N4C(=O)c5ccccc5C4=O)cc3)sc2c1 (stereo not drawn) | 93* | 51* | ? | 180% | ? | 3%
COc1ccc(CNc2ccc(S(N)(=O)=O)cc2)c(OC)c1OC | 6 | 41 | 2% | -2% | 6% | -3%[5.75 µM]
Cc1cc(C)c(C(=O)Nc2ccc(Br)c(C(F)(F)F)c2)c(C)c1 | 8 | 15 | ? | 13µM* | ? | 9.3µM*
Cc1c(C)n2c(SCC(=O)Nc3ccc4c(c3)OCCO4)nnc2[nH]c1=O | nt | nt | 3% | 9.3µM* | 9%[46.1 µM] | ?
Cc1ccc(S(=O)(=O)Nc2cc(C(=O)NCCN3CCCC3)ccc2N2CCCCC2)cc1 | -4 | -17 | ? | 12µM* | ? | nt
CC(C)(C)c1ccc(-c2nc(C#N)c(NCc3ccncc3)o2)cc1 | 57* | 91* | -5% | ? | ? | nt
NNC(=O)CN1C(c2cccc(Cl)c2)=Nc2ccc(Br)cc2C1c1ccccc1 (stereo not drawn) | -6 | -14 | -1% | 1.9µM* | -31% | 90%
Cc1ccc(C)c(NC(=O)C2CCCN(S(=O)(=O)c3c(C)noc3/C=C/N(C)C)C2)c1 (stereo not drawn) | -3 | 1 | ? | ? | -21%[46.1 µM] | 2%
COc1ccc(Nc2nnc(-c3cc4cc(Cl)ccc4oc3=O)s2)cc1 | nt | nt | 15%[46.1 µM] | nt | nt | nt
CC(C)Oc1ccc(N2CC(C(=O)Nc3ccc4c(c3)OCO4)CC2=O)cc1 (stereo not drawn) | 1 | 4 | nt | nt | nt | 15µM*
Cn1c(CSc2ncn[nH]2)nc2ccccc21 | 9 | 14 | ? | -1% | 1% | -10%
OCC1OC(c2ccccc2)OC2COC(c3ccccc3)OC12 (stereo not drawn) | nt | nt | 8% | nt | 3% | nt
Cc1cc(C(=O)COC(=O)CCc2nc3ccccc3c(=O)[nH]2)c(C)n1CC1CCCO1 (stereo not drawn) | 9 | 11 | 20% | 6% | 5%[46.1 µM] | -7%
CCN(CC)c1ccc(/C=N/OCC(=O)Nc2cccc(C)c2)cc1 | 7 | 28 | 2% | 20% | 5% | 38%
Oc1ccc(O)c(/C(=N/Nc2ccccc2)c2ccccc2)c1 | 27* | 17 | nt | ? | nt | ?
COc1ccccc1N(CC(=O)Nc1ccc(Cc2ccncc2)cc1)S(=O)(=O)c1ccccc1 | -3 | -5 | -25% | 8.3µM* | ? | ?
CCOc1ccc(C(=O)NCC2CCCN2S(=O)(=O)c2cccs2)cc1 (stereo not drawn) | nt | nt | 1%[46.1 µM] | ? | -11% | ?
SMILES | CHX counter | Shiga toxin inh | Lassa entry inh | Pf growth 48h | MARV entry inh | Pf growth 96h
CCn1c(SCC(=O)Nc2ccc(C)cc2)nnc1-c1ccc(O)cc1 | -2 | -11 | -15% | ? | 9% | 2.6µM*
CCc1nnc(NC(=O)CSc2nc3ccccc3s2)s1 | 3 | -8 | -3% | 11% | -13% | nt
CC1CCCN(C(=O)CCc2nnc(-c3ccc4c(c3)OCO4)o2)C1 (stereo not drawn) | 37* | 101* | 3% | 24% | 19% | ?
COc1ccc(N2CCN(C(=O)CSc3ccccc3)CC2)cc1 | 17 | 32 | -19% | 16% | 21% | 12%
CCCc1nn(C)c(C(=O)Nc2ccc(C)c(C)c2)c1Cl | 32* | 92* | 18% | 70% | 3% | 52%
COc1ccccc1C(NC(=O)CC(C)C)c1c(O)ccc2ccccc12 (stereo not drawn) | -2 | -8 | nt | ? | nt | -5%
CN(C)CCCN(C(=O)c1ccc(S(=O)(=O)N2CCc3ccccc3C2)cc1)c1nc2c(F)cccc2s1 | 32* | -6 | -11%[46.1 µM] | ? | -30%[46.1 µM] | -10%
CC(C)CCN=Cc1c(O)n(-c2ccccc2)c(=O)c2ccccc12 | -3 | -14 | ? | nt | 1% | ?
CSc1cccc(NC(=S)N(CCCN2CCCC2)Cc2cccn2Cc2ccc(Cl)cc2)c1 | -6 | -19 | 2.8µM* | ? | 6.3µM* | -18%
CC1CCCC(C)N1S(=O)(=O)c1ccc(NC(=O)CCn2cnc3ccccc3c2=O)cc1 (stereo not drawn) | 14 | 13 | -14% | 13µM* | -23% | nt
CC(C)CC(=O)NC(NC(=O)CC(C)C)c1cccc([N+](=O)[O-])c1 | -2 | -24 | -17% | 1% | ? | 5%
C=C(C)Cn1c(SCC(=O)N/N=C/c2c(O)ccc3ccccc23)nc2ccccc2c1=O | 5 | 12 | 7% | -1% | ? | 0%
COCCn1c(=S)[nH]c2cc(OC)c(OC)cc2c1=O | -2 | 2 | -2% | -14% | 15% | ?
Cc1ccc(OCCN2C(=O)c3ccccc3C2=O)c([N+](=O)[O-])c1 | 64* | 106* | 11% | 9% | ? | 34%
Cc1ccc(CNC(=O)c2cc3c(s2)-c2ccccc2SC3)cc1 | nt | nt | ? | nt | -9%[46.1 µM] | nt
O=c1c2oc3ccccc3c2n(Cc2ccccc2)c(=O)n1Cc1ccco1 | nt | nt | -1%[46.1 µM] | nt | nt | nt
Cc1cc(Cl)ccc1OCC(=O)Nc1ccccc1C(=O)N1CCOCC1 | 8 | -3 | 2% | -4% | ? | 82%
Cc1ccccc1/C=C1\CCCc2ccccc2C1=O | 45* | 80* | ? | 170% | -26% | 211%
COc1ccc(N2CCN(C(=O)CCc3nnc4ccc(N5CCCC5)nn34)CC2)cc1 | 1 | 2 | nt | ? | nt | 12µM*
Cc1ccc(O)c(C2=Nc3ccccc3N=C(c3ccco3)C2)c1 | 24* | 23 | 6% | ? | -18% | ?
CCN(CC)c1ccc2c(Cl)cc(=O)oc2c1 | -2 | -8 | ? | -2% | ? | 45%
Cc1cccc(C)c1OCC(=O)N(Cc1ccco1)Cc1ccco1 | nt | nt | ? | nt | -22%[46.1 µM] | nt
Cc1cccc(N(C)C(=S)Oc2ccc3ccccc3c2)c1 | 28* | 49* | -2% | -19% | -8% | 13%
Cc1ccc(N2CCN(c3ccc(C)cc3)C(CC(=O)O)C2=O)cc1 (stereo not drawn) | 9.2* | 4 | 0% | 12µM* | 16% | ?
CN(CC(=O)NC(=O)NCc1ccccc1)Cc1ccc(Cl)c(Cl)c1 | 5 | 16 | ? | 29% | 23% | 54%
Cn1cc(C(=O)N2CCc3ccccc32)cn1 | 22* | 49* | ? | 97% | ? | 85%
Cc1ccc(S(=O)(=O)NCCSc2nnnn2-c2ccccc2)cc1 | -2 | 2 | -17%[46.1 µM] | -4% | -14%[46.1 µM] | ?

Bioassay records (PubChem BioAssay)
